Source: PubChem BioAssay (NCATS)
Values joined by “and” are separate entries in the source; they are usually repeats but may differ in a detail not shown here. Identical values can stand only once. Inconclusive results are not listed. Values without a mark were called inactive. Calls come from the whole dose curve; as a rule, active = well fitted curve in the direction sought with a large enough effect in the signal ratio, with a control signal flat; inconclusive = small, poorly fitted or top-dose-only effect, or a change in a side signal; inactive = no such curve, though single readings can be large or run the other way; the % refers to the signal ratio.

These compounds were tested against Glucocorticoid receptor (Homo sapiens) (UniProt P04150) (assay: qHTS assay for small molecule agonists of glucocorticoid receptor signaling (AID 588532)). Conditions: HeLa MMTV-bla, beta-lactamase ratio, agonist, 18 h; stronger effect = higher value; percent of dexamethasone control, DMSO zero.
Sequence of Glucocorticoid receptor (Homo sapiens) (P04150 whole entry, looked up): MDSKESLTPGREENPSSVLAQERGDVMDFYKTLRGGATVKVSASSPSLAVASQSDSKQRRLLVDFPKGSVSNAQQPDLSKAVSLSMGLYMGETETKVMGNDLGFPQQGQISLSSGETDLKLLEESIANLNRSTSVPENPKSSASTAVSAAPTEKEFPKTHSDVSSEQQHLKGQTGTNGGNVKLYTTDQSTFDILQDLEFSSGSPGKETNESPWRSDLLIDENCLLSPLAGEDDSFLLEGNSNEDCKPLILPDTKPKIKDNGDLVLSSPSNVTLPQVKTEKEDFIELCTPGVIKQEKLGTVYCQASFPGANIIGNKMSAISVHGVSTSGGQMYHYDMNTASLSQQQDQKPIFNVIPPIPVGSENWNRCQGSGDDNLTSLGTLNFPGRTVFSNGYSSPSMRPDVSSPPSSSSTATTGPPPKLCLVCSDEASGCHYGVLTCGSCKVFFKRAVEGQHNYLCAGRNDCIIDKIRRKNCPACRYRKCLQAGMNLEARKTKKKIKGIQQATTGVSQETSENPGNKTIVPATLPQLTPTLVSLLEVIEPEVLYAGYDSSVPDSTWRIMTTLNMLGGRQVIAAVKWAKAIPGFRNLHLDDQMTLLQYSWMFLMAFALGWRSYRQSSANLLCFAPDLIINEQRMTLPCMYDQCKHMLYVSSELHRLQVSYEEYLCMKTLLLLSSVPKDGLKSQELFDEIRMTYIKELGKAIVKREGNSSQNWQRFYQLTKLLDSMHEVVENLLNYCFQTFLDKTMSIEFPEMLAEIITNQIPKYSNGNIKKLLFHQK
Source text: NIH Chemical Genomics Center [NCGC] U.S. Environmental Protection Agency [EPA] National Institutes of Environmental Health Sciences [NIEHS] National Toxicology Program [NTP] NCGC Assay Overview The Glucocorticoid receptor (GR), a nuclear receptor subfamily member and its natural ligands includes […] etc. The GR is a validated drug target for inflammation. GR ligands such as dexamethasone are clinically available as anti-inflammatory drugs. Glucocorticoids implicate role in carbohydrate, protein and lipid metabolisms and programmed cell death. They are also a component of many chemotherapy regimens for the treatment of leukemias, lymphomas, and myelomas because of their role in the induction of apoptosis.
NCGC Assay Protocol Summary Using a beta-lactamase reporter-gene under control of glucocorticoid response element (GRE), a cell-based assay [CellSensor MMTV-bla HeLa cell line assay developed by Invitrogen] was used to measure GR ligands signaling. CellSensor MMTV-bla HeLa cells were used with assay medium containing 1% charcoal/dextran treated FBS, 0.1 mM NEAA, 1 mM sodium pyruvate and 25mM HEPES. The assay was performed in clear bottom black Greiner 1536-well plates. Dexamethasone and Mifepristine were used in the screen as agonist and antagonist positive controls respectively. Library compounds were measured for their ability to stimulate the reporter gene activity. Compounds were screened in a titration series in 1536-well format. The fluorescence intensity (405 nm excitation, 460/530 nm emission) was measured using an EnVision plate reader. Data was normalized relative to Dexamethasone control (0.1 uM, 100%), and DMSO only wells (basal, 0%). Concentration-response titration points for each compound were fitted to the Hill equation yielding concentrations of half-maximal stimulation (EC50) and maximal response (efficacy) values. qHTS protocol for GR beta-lactamase assay in agonist mode [Step] [Parameter] [Value] [Description] 1. Reagent; 6 uL; 1500 cells/well 2. Incubation; 37 C for 3-5 hrs 3. Compounds; 23 nL; 0.59 nM to 92 uM 4. Controls (Dexamethasone); 23 nL, - One column with dose response, start 4.6uM, 1:3 dilutions in duplicates - Final concentrations of 0.1 uM and 2 nM in two columns 5. Incubation; 37 C for 18 hrs 6. Detection reagent; 1 uL of CCF4-dye 7. Incubation; RT for 2 hrs 8. Detection; Fluorescence; Envision plate reader
`Oc1cccc(O)c1O` gave an activation of 11%. For `NCCO/C=C/[C@H](N)C(=O)O`, the activation was -5.2%. `C=CC(C)(O)CC/C=C(\C)CCC=C(C)C` (configuration not stated) gave an activation of 1.37%. With `CC(C)CCCCCCc1ccc(O)cc1` the activation was -1.88%. In the case of `C[C@H](CCC(=O)O)[C@H]1CC[C@H]2[C@@H]3[C@H](O)C[C@@H]4C[C@H](O)CC[C@]4(C)[C@H]3C[C@H](O)[C@]12C`, the activation is reported as 0.114%. `OCc1ccccc1` showed an activation of -0.651%. Work on `O=c1n(CC2CO2)c(=O)n(CC2CO2)c(=O)n1CC1CO1` (configuration not stated) yielded an activation of -4.93%. `OC[C@H]1O[C@@H]2O[C@H]3[C@H](O)[C@@H](O)[C@@H](O[C@H]4[C@H](O)[C@@H](O)[C@@H](O[C@H]5[C@H](O)[C@@H](O)[C@@H](O[C@H]6[C@H](O)[C@@H](O)[C@@H](O[C@H]7[C@H](O)[C@@H](O)[C@@H](O[C@H]1[C@H](O)[C@H]2O)O[C@@H]7CO)O[C@@H]6CO)O[C@@H]5CO)O[C@@H]4CO)O[C@@H]3CO` was tested, and the activation was 3.77% and 9.85%. For `Cc1ccc(S(=O)(=O)O)cc1C`, the activation was 2.36%. For `C=C(C)C1CC=C(C)CC1` (configuration not stated), the activation was -1.86% and -2.03%. In the case of `CC1=CC(=O)NS(=O)(=O)O1`, the activation is reported as -3.71%. With `O=P(O)(O)O` the activation was -2.92%. In the case of `Nc1ccc(N=Nc2ccccc2)c(N)n1`, the activation is reported as -10.4% and 1.07%. Work on `CCOC(C)OCC` yielded an activation of -4.92%. With `C[C@H](CCC(=O)O)[C@H]1CC[C@H]2[C@@H]3CC[C@@H]4C[C@H](O)CC[C@]4(C)[C@H]3C[C@H](O)[C@]12C` the activation was -6.09%. Work on `CCCCCCCCCCCCCCCCCC(=O)OC[C@@H](O)[C@H]1OC[C@H](O)[C@H]1O` yielded an activation of 3.63%. With `OB(O)O` the activation was -3.94% and -21.4%. Work on `CO[C@@H]1[C@H](OC(=O)/C=C/C=C/C=C/C=C/C(=O)O)CC[C@]2(CO2)[C@H]1[C@@]1(C)O[C@@H]1CC=C(C)C` yielded an activation of -1.18%. In the case of `OCCOCCOCCO`, the activation is reported as -3.1% and -7.85%. `CCCCC` showed an activation of 1.13%. In the case of `CC(C)(C)CC(C)(C)c1ccc(OCCO)cc1`, the activation is reported as 12%. `OCl` was tested, and the activation was -3.26%. With `N[C@@H](Cc1cc(I)c(Oc2ccc(O)c(I)c2)c(I)c1)C(=O)O` the activation was -18.8%. In the case of `CC1=CCC2CC1C2(C)C` (configuration not stated), the activation is reported as 3.24%. `Cc1ccc(S(=O)(=O)NCl)cc1` showed an activation of 0.935%. For `ClC(Cl)Cl`, the activation was -4.49%. For `C[C@H]1O[C@@H](O[C@H]2[C@@H](O)C[C@H](O[C@H]3[C@@H](O)C[C@H](O[C@H]4CC[C@@]5(C)[C@H](CC[C@@H]6[C@@H]5C[C@@H](O)[C@]5(C)[C@@H](C7=CC(=O)OC7)CC[C@]65O)C4)O[C@@H]3C)O[C@@H]2C)C[C@H](O)[C@@H]1O`, the activation was -7.98%. In the case of `OCC(O)CO`, the activation is reported as 2.41% and -1.45%. `[O-][N+](=Nc1ccccc1)c1ccccc1` was tested, and the activation was 3.15%. Work on `Nc1nccs1` yielded an activation of 10.5%. For `CC(C)CCC[C@@H](C)[C@H]1CC[C@H]2[C@@H]3CC=C4C[C@@H](O)CC[C@]4(C)[C@H]3CC[C@]12C`, the activation was 13.5%. `CO/N=C(/C(=O)N[C@@H]1C(=O)N2C(C(=O)O)=C(COC(N)=O)CS[C@H]12)c1ccco1` showed an activation of 5.73%.
